Among the data in PubChem BioAssay (NCI) are growth values, retold here.

About 83,000 compounds went through this panel and 20% of them were active in at least one assay; those are over-represented in the sample as a whole.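 How to read the values: 0–100, growth inhibition (40 = 60% inhibited); 0, no net growth; -100 to 0, cell death (-40 = 40% of starting cells died; -100 = all dead).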 Unmarked numbers belong to inactive results. The source made the active and inactive calls. How the source made its calls: active means growth percent below 10; inactive means the rest.

Test systems include T-47D breast; BT-549 breast; MDA-MB-435 melanoma; SW-620 colon; MCF7 breast; HCT-116 colon; HCC-2998 colon; KM12 colon.
What all share (experiment): NCI-60 one-dose screen, 48 h (100 = growth as untreated, 0 = no growth, -100 = all killed)
Holding throughout (details): 10 µM unless noted

As for `CCCOc1cc2ccccc2cc1C(=O)Nc1nc(NC)c2c(ccc3nccc32)[nH]1`, the growth was -52.5% (active) in the test on T-47D breast; -27.4% (active) with BT-549 breast; -89.2% (active) in the test on MDA-MB-435 melanoma; -75% (active) in the test with SW-620 colon; -61.9% (active) in the test with MCF7 breast; -72.3% (active) in the test with HCT-116 colon. The growth with HCC-2998 colon was -70.5% (active); in the test with KM12 colon, -72.2% (active).
Turning to `O=C(/C=C/c1cccc([N+](=O)[O-])c1)c1ccc(O)c(CN2CCN(c3cc4c(cc3F)c(=O)c(C(=O)O)cn4C3CC3)CC2)c1`, the growth with T-47D breast was 10.9%; in the test with BT-549 breast, 6.04% (active); in the test on MDA-MB-435 melanoma, 11.2%; in the test on SW-620 colon, -43% (active); in the test on MCF7 breast it was 1.85% (active); in the test with HCT-116 colon, -59.5% (active). Moreover, in the test with HCC-2998 colon, the growth was 35.5%.
`COc1cc2c(cc1O)CC[C@@H]1[C@@H]2CC[C@]2(C)[C@@H](OCCCN(C)C)CC[C@@H]12`: the growth was -48.9% (active) in the test with T-47D breast; -54.4% (active) in the test with BT-549 breast; -61.8% (active) with MDA-MB-435 melanoma; -43.1% (active) in the test with SW-620 colon; -68.9% (active) in the test on MCF7 breast; -71% (active) with HCT-116 colon.
As for `O=C(O)COc1ccc(Cl)cc1C1CCCCC1`, the growth with T-47D breast is 114%; in the test on BT-549 breast it was 117%; in the test on MDA-MB-435 melanoma it was 107%; in the test with SW-620 colon it was 104%; in the test on MCF7 breast, 104%; with HCT-116 colon, 101%.
For `CCCCN1CCCn2c1nc1c2c(=O)n(CCC)c(=O)n1CCC`, the growth is 101% with T-47D breast; 98.1% in the test with BT-549 breast; 102% in the test with MDA-MB-435 melanoma; 96% in the test with SW-620 colon; 100% in the test with MCF7 breast; 98.3% with HCT-116 colon. Besides, the growth with HCC-2998 colon was 104%.
As to `CN(C)c1ccc(N=Nc2ccc(Br)cn2)c(O)c1`, the growth in the test on T-47D breast was 30.2%; in the test on BT-549 breast it was 38.2%; in the test on MDA-MB-435 melanoma, 33%; with SW-620 colon it was 26.1%; with MCF7 breast it was 10.4%; in the test with HCT-116 colon, 25.5%. Also, the growth in the test on HCC-2998 colon was 34.3%.
As for `O=C(COc1ccc(/C=C2\COc3ccccc3C2=O)cc1)Nc1nccs1`, the growth is 90% in the test on T-47D breast; 2.68% (active) with BT-549 breast; 105% with MDA-MB-435 melanoma; 69.1% in the test with SW-620 colon; 15% in the test on MCF7 breast; 38.1% in the test with HCT-116 colon. Moreover, the growth in the test with HCC-2998 colon is 168%.
For the molecule `CCN(CC)c1ccc(-c2cc(-c3cc(OC)c(OC)c(OC)c3)nc(N3CCOCC3)c2C#N)cc1`, the growth is 22.2% in the test on T-47D breast; 38.6% in the test on BT-549 breast; -27.5% (active) in the test on MDA-MB-435 melanoma; 30.8% with SW-620 colon; 29.8% in the test on MCF7 breast; 10.5% with HCT-116 colon. Further, in the test with HCC-2998 colon, the growth was 29.9%.
As to `OCCNc1nccc(N2CCN(c3ccnc4cc(Cl)ccc34)CC2)n1`, the growth was 69% in the test on T-47D breast; 68.3% in the test with BT-549 breast; 7.31% (active) in the test on MDA-MB-435 melanoma; 44.4% in the test with SW-620 colon; 34.2% in the test on MCF7 breast; 47.1% with HCT-116 colon. In addition, in the test on HCC-2998 colon, the growth is 86.4%.
`COc1cc2c(cc1-c1c(C)noc1C)ncc1nc(C3CCOCC3)n([C@H](C)COC(F)F)c12`: the growth is 46% in the test on T-47D breast; 68.8% with BT-549 breast; 40.6% in the test with MDA-MB-435 melanoma; 59% in the test with SW-620 colon; 19.2% with MCF7 breast; 40.4% with HCT-116 colon. In the test on HCC-2998 colon, the growth was 47.7%.
`COc1cc(/C=C/C(=O)c2c(C)oc3nc[nH]c(=O)c23)cc(OC)c1OC`: the growth is 58.9% with T-47D breast; 72.6% with BT-549 breast; 74.4% in the test on MDA-MB-435 melanoma; 77.5% with SW-620 colon; 47.9% in the test on MCF7 breast; 61.3% with HCT-116 colon. Further, the growth in the test on HCC-2998 colon was 112%.
In the case of `Cc1cc(NS(=O)(=O)c2ccc(-c3cnc(C4CC4)o3)cc2)ccc1Cl`, the growth in the test on T-47D breast is 32.4%; in the test on BT-549 breast it was 28.8%; in the test with MDA-MB-435 melanoma, 0.57% (active); with SW-620 colon it was 21.7%; with MCF7 breast it was 11.1%; in the test with HCT-116 colon it was 13.3%. Moreover, the growth in the test with HCC-2998 colon is 25.1%.
Turning to `NC(=NCCCOc1ccc(Cl)cc1)Nc1ccc(C(F)(F)F)cc1`, the growth with T-47D breast was 2.82% (active); in the test with BT-549 breast, 73.2%; with MDA-MB-435 melanoma it was 8.95% (active); in the test on SW-620 colon, 14.5%; with MCF7 breast it was 9.17% (active); in the test on HCT-116 colon, 8.24% (active).
For `C/C1=C\CC[C@@]2(C)O[C@H]2[C@H]2OC(=O)C(CN3CCN(CC4C(=O)O[C@H]5[C@H]4CC/C(C)=C/CC[C@@]4(C)O[C@@H]54)CC3)[C@@H]2CC1` (some centres not stated), the growth in the test on T-47D breast is 81.5%; in the test with BT-549 breast it was 105%; with MDA-MB-435 melanoma, 89.1%; with SW-620 colon it was 86.3%; with MCF7 breast, 74.4%; in the test on HCT-116 colon, 88%.
For `CC(C)C1=C[C@@]23CC[C@@H]4[C@](C)(CCC[C@@]4(C)C(=O)N4CCCNCC4)[C@H]2C[C@@H]1[C@H]1C(=O)CCC(=O)[C@H]13`, the growth was 100% with T-47D breast; 104% in the test with BT-549 breast; 109% with MDA-MB-435 melanoma; 105% with SW-620 colon; 90.4% in the test with MCF7 breast; 103% in the test with HCT-116 colon. In addition, the growth in the test with HCC-2998 colon is 107%.
For `COc1ccc(CCNc2nc3c(c(=O)n(Cc4ccc(Br)cc4)c(=O)n3C)n2C)cc1OC`, the growth is 66.2% with T-47D breast; 86.5% with BT-549 breast; 99.2% with MDA-MB-435 melanoma; 99.5% in the test with SW-620 colon; 94.4% with MCF7 breast; 90.5% with HCT-116 colon. Also, in the test on HCC-2998 colon, the growth is 101%.
For the molecule `O=c1c2c3c(sc2nc(N/N=C/c2cn(-c4ccccc4)nc2-c2ccc(Cl)cc2)n1Cc1ccccc1)CCCC3`, the growth in the test with T-47D breast is 105%; with BT-549 breast it was 92.1%; in the test on MDA-MB-435 melanoma, 93.4%; in the test with SW-620 colon it was 107%; in the test with MCF7 breast, 104%; in the test on HCT-116 colon, 90.3%.
In the case of `NC1=C(Cl)C(=O)c2ccc(S(N)(=O)=O)cc2C1=O`, the growth in the test with T-47D breast was -46.1% (active); in the test on BT-549 breast it was -91.5% (active); in the test with MDA-MB-435 melanoma, -86.8% (active); with SW-620 colon, -77.9% (active); in the test on MCF7 breast it was -49.5% (active); in the test on HCT-116 colon, -90.1% (active). Also, the growth with HCC-2998 colon is -97.1% (active).
